Sampled rows, rich in hits. Any-hit rate of the full collection: about 2.4%.
D2 PAM-1 = potentiates the human D2 dopamine receptor allosterically | AID 624464 | DiscoveRx D2 beta-arrestin cells, luminescence, 90 min; 100% = 57 uM dopamine signal | potentiation, % (no concentration beside the values) | P14416 | actives 0.23% (n = 360,000); in the data active = potentiation above about 50%; inconclusive = mostly about 30% to 49%
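D2 cells co-treated with compound plus 50 nM dopamine (EC20) for 90 min at 37 deg C to detect potentiation. Beta-arrestin recruitment was read as enzyme-fragment luminescence after 1 h at ambient temperature. Full response was set by 57 uM dopamine.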
D2 PAM-2 = positively modulates the human D2 dopamine receptor allosterically. P14416. HEK293 T-REx D2, calcium flux, EC20 dopamine potentiation. potentiation, % at 10 µM. actives 0.34% (n = 340,000). AID 485347;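 active = potentiation over 3 SD above the plate norm, cut at about 30% in these data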; also: 0% is about no effect
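Primary screen. Calcium kinetics in induced HEK293 T-REx D2 cells: compound pre-addition 180 s, EC20 dopamine, 180 s more.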
D2 antag = D2 dopamine receptor (human) antagonism | P14416 | HEK293 TREx D2 cells, calcium flux, dopamine EC80 | inhibition, % at 10 µM | actives 2% (n = 340,000) | AID 485344; in the data active = inhibition above about 30%; inactive = below that, where a call was filed; also: 0% is about no effect
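Antagonism is scored as inhibition of an EC80 dopamine-evoked calcium signal in a force-coupled, tetracycline-inducible HEK293 T-REx D2 line, with compound present 180 s before agonist.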
D2 ag-1 = agonists of human D2 dopamine receptor (beta-arrestin). P14416. DiscoveRx PathHunter D2 beta-arrestin, luminescence, 90 min; 100% = 57 uM dopamine signal. activation, % (no concentration beside the values). actives 0.084% (n = 360,000). AID 624465; in the data active = activation above about 40%; inconclusive = between about 15% and that limit
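Agonist mode: compounds alone added to overnight-plated D2 PathHunter cells for 90 min at 37 C, with 57 uM final dopamine (EC100) defining full response. Beta-arrestin recruitment detected by chemiluminescent reagent, read after 1 h at ambient temperature.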
D2 ag-2 = D2 dopamine receptor (human) agonism. P14416. actives 0.53% (n = 340,000). HEK293 T-REx D2 cells, calcium flux agonist mode. activation, % at 2 µM;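 active = activation over 3 SD above normal in the single-dose calcium agonist read, cut at about 30% in these data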; also: 0% is about no effect
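Tetracycline-induced HEK293 Trex cells with D2 receptor force-coupled to calcium signaling, plated overnight at 30 C and loaded with no-wash calcium dye. Calcium flux read kinetically for 180 s after compound addition; responses flag agonists.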
D3 arrestin ag = confirmation of human D3 dopamine receptor agonists, beta-arrestin; AID 720506; Potency, µM (highest dose often 76.9 µM), inactives show at the highest dose activation, usual class: activators; shares compounds with D2 ag-2; DiscoveRx D3 beta-arrestin cells, luminescence, 90 min; actives 4% (n = 2,300);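 also: potency is read from the fitted curve at half-maximal effect; 100% = dopamine control response; nearly all actives have a fitted effect of over 70% in size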
Target sequence (P35462 whole entry, looked up): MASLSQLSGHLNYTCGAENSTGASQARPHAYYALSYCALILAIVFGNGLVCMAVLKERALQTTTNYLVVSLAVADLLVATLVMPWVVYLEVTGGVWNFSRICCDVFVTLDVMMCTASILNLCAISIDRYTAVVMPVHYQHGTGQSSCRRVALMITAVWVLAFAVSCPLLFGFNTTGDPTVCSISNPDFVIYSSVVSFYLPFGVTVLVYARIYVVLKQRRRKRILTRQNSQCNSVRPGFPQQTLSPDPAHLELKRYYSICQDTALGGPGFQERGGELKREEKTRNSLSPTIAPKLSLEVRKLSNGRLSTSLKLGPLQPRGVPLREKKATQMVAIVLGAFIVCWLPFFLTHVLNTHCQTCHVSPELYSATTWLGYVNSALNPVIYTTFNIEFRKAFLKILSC
D2 ag-3 = counter-screen for D3 agonists: human D2 dopamine receptor agonism; shares compounds with D2 ag-2; DiscoveRx PathHunter D2 beta-arrestin, luminescence, 90 min; response scale: percent relative to full dopamine signal; Potency, µM (series often up to 76.9 µM), for inactives: at the top dose activation, hits mostly activators; actives 5.9% (n = 2,300); AID 720507; also: potency is read from the fitted curve at half-maximal effect; % of control where 0% means no effect; nearly all actives have a fitted effect of over 70% in size
* = called active by the depositor; ? = inconclusive; . = no result given. Unless noted, calls follow the shape of the dose curve; as a rule, active = well fitted activation curve with a large enough effect; inconclusive = small, poorly fitted or top-dose-only effect; inactive = flat fitted curve, though single readings scatter.

SMILES	D2 PAM-1	D2 PAM-2	D2 antag	D2 ag-1	D2 ag-2	D3 arrestin ag	D2 ag-3
Cc1ccc(C(=O)O/N=C(\N)c2ccc(Br)cc2)cc1C	?	-10	-8	10	-2	.	.
CC(C)c1ccc(NC(=S)N(C)CCc2ccccn2)cc1	-8	-11	36*	-2	21	-4%	-1%
CN1CCc2c(sc(/N=C/c3c[nH]c4ccccc34)c2C#N)C1	-20	-26	-6	7	49*	12%	-4%
c1ccc(CN2C3=NCCCN3c3ccccc32)cc1	-15	12	-25	3	-3	.	.
C[C@@H]1NS(=O)(=O)[C@H]2C[C@@H]3C=C[C@]2(O3)[C@H]1OC(=O)Nc1ccc(C(F)(F)F)cc1[N+](=O)[O-]	-1	2	-6	-4	1	9%	2%
O=C1OC(N2CCN(C(=O)c3ccco3)CC2)c2ccccc21 (configuration not stated)	-12	.	.	6	.	24%	14%
CCOC(=O)c1cccc(NC(=O)COc2ccc([N+](=O)[O-])cc2)c1	-17	.	.	0	.	.	.
COc1cc(C)nc(NCc2ccccc2)n1	-12	-5	23	-2	0	.	.
CCOC(=O)N1CCN(CC(=O)Nc2ccc(Oc3ccccc3)cc2)CC1	22	-24	43*	44*	56*	?	?
O=C(/C=C/c1cccs1)NC1CCCC1	-8	20	5	-3	0	.	.
O=C(CCc1nc2ccccc2c(=O)[nH]1)N1CCN(C/C=C/c2ccccc2)CC1	-11	-31	10	4	19	16%	?
CCc1ccc(-n2nc3ccc(NC(=O)c4ccc(C#N)cc4F)cc3n2)cc1	.	-5	.	.	0	.	.
CC(C)Sc1ncc(Cl)c(C(=O)Nc2ccc(S(=O)(=O)N3CCCCC3C)cc2)n1 (configuration not stated)	.	1	.	.	.	.	.
CCN(CC)CCn1c2ccccc2c2nc3ccccc3nc21	-28	-8	-3	-4	0	.	.
O=C(NCCCc1nc2ccccc2n1Cc1cccc(Cl)c1)c1ccco1	.	-10	.	.	1	.	.
Cc1ccc2[nH]cc(C(=O)CN3CCN(c4ccccn4)CC3)c2c1	-42	-28	34*	2	19	10%	4%
CCOC(=O)N1CCN(C(=O)c2ccc(Cn3c(=S)[nH]c4cc(OCC)c(OCC)cc4c3=O)cc2)CC1	-18	15	14	3	0	.	.
Cc1ccc(C)c(N2CCN(S(=O)(=O)c3c(C(=O)N4CCC(C)CC4)c(C)n(C)c3C)CC2)c1	.	1	.	.	7	.	.
CC(C)NC[C@@H](O)c1ccc(O)c(O)c1	23	-2	-19	3	16	?	24%
COc1ccc(CCC(C)Nc2ccccc2F)cc1 (configuration not stated)	0	5	-18	-1	-1	.	.
S=C(NCCN1CCOCC1)Nc1ccc(Cl)cc1	-7	-13	1	-3	0	.	.
COc1ccccc1CNC(=O)c1ccc2c(c1)sc1nc(-c3ccc(F)cc3)cn12	.	11	.	.	-1	.	.
CC1=NN(c2ccccc2)C(c2ccco2)C1 (configuration not stated)	-6	.	.	-6	.	.	.
O=c1oc(-c2ccc(F)cc2)nc2ccsc12	-19	-4	0	-3	0	.	.
Cc1cccc(C)c1NC(=S)N(C)CCc1ccccn1	-11	0	-22	-7	0	.	.
SMILES	D2 PAM-1	D2 PAM-2	D2 antag	D2 ag-1	D2 ag-2	D3 arrestin ag	D2 ag-3
CC(C)Oc1ccc(CNC(=O)c2ccc(CN3CC(=O)N4CCCCC4C3=O)cc2)cc1 (configuration not stated)	.	3	.	.	.	.	.
COc1cc(-c2cc(OC)c3c(C)oc(C)c3c(=O)c2)ccc1OC(=O)c1ccccc1C	.	1	.	.	2	.	.
COCCN(C(=O)c1ccc(COc2ccccc2)o1)c1c(N)n(CC(C)C)c(=O)[nH]c1=O	-15	1	-13	4	0	-7%	-2%
CCC(=O)N1CCc2cc(S(=O)(=O)CCC(=O)Nc3ccc(C)cn3)ccc21	0	-20	64*	3	57*	6%	19%
CC(=O)Nc1ccc(S(=O)(=O)NC2=NCN(C(C)C)CN2)cc1	.	2	.	.	-1	.	.
COc1ccc2[nH]cc(CCN=C(NC(=O)c3ccccc3F)Nc3nc(C)cc(C)n3)c2c1	.	23	.	.	-1	.	.
CN(C)c1ccc(/C=N/N(CCO)C2=NS(=O)(=O)c3ccccc32)cc1	-19	0	-7	-9	6	6%	-1%
CC(=O)c1cccc(NC(=O)c2nc3ccccc3nc2N2CCCCC2)c1	.	-6	.	.	.	.	.
CC(C)N1CCN(Cc2cccs2)CC1CCO (configuration not stated)	-2	.	.	0	.	.	.
CCC(C)NC(=O)C(CCSC)NC(=O)c1ccccc1 (configuration not stated)	1	2	23	-5	1	.	.
CCC(C)(C)NC(=O)C1CCN(S(=O)(=O)c2c(C)noc2/C=C/c2ccc(C)cc2)CC1	.	4	.	.	1	.	.
COc1ccc(-c2nc(CN3CCN(C(=O)c4ccco4)CC3)c(C)o2)c(OC)c1C	?	-24	92*	46*	102*	?	?
CCN(c1ncnc2c1cnn2-c1cc(Cl)ccc1C)C1CCCCC1	.	2	.	.	-1	.	.
CN(C)c1ccc(NC(=O)CCN2CCN(c3ccccn3)CC2)cc1	?	-27	85*	?	80*	?	0.25µM*
Oc1sc(C=Nc2ccc(F)cc2)c2ccccc12	?	6	-9	-1	-1	.	.
CCOC(=O)c1[nH]c(C)c(C(=O)N2CCN(c3ccccc3)CC2)c1C	-18	-5	23	-3	31*	2%	2%
COc1cccc(C(=O)NCCN2CCN(c3ccccc3)CC2)c1	.	.	.	.	.	?	19%
COc1cc(CN2CCN(c3ncccn3)CC2)cc(OC)c1	1	-22	87*	56*	88*	?	2.8µM*
Cc1ccc(-n2ncc(C(=O)NCCN3CCc4ccccc4C3)c2C2CCNCC2)cc1C	.	7	.	.	.	.	.

Compound activity: PubChem, National Center for Advancing Translational Sciences (NCATS)
